Laboratory results published in PubChem BioAssay (Tox21).
Values joined by “and” are separate entries in the source; they are usually repeats but may differ in a detail not shown here. Equal entries are not always repeated. Results filed as inconclusive are left out. The source holds several records for some structures; these can differ, active in one and inactive in another. Active and inactive are the calls of the source. Unless noted, the call rests on the fitted dose curve; in most records, active means well fitted curve in the direction sought with a large enough effect in the repeat runs; inconclusive means weak or mixed curves; inactive means no such curve, though single readings can be large; an effect the other way counts as inactive or inconclusive.

Experiments:
[1] = qHTS assay to identify small molecule agonists of H2AX (AID 1224845; active means well fitted activation curve with a large enough effect in the signal ratio in the repeat runs, not every such curve was filed as active; the % refers to the signal ratio; further: potency means the concentration at half of the fitted maximal effect)
Summary of the method: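 Phospho-H2AX Ser139 measured by HTRF (ex 320 nm; em 665 and 620 nm) after 24 hr antibody incubation. Compounds, 15 concentrations, 0.76% DMSO, were applied to CHO-K1 cells for 3hr at 37C before lysis.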

[2] = qHTS assay to identify small molecule agonists of the hypoxia (HIF-1) signaling pathway (AID 1224846; active means well fitted activation curve with a large enough effect in the signal ratio in the repeat runs, not every such curve was filed as active; the % refers to the signal ratio; further: on the % scale 0 is the no-effect control and ±100 the full control effect)
Summary of the method: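 A low-serum medium (0.5% dialyzed FBS) holding 2,000 HRE-bla ME-180 cells per well is preincubated for 5 hrs, dosed with compounds by pintool, and kept a further 17 hrs at 37C, 5% CO2 before CCF4-AM FRET detection of beta-lactamase.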

[3] = qHTS assay to identify small molecule agonists of H2AX - cell viability counter screen (AID 1224847; calls by dose curve; further: nearly all actives have a fitted effect of over 30% in size; further: potency means the concentration at half of the fitted maximal effect)
Summary of the method: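 Cells plated first: CHO-K1, 1000 per well in 10% FBS medium, incubated overnight at 37C. Then 15-point compound titration added (final DMSO 0.76%) for 3 hr. Finally CellTiter-Glo added and luminescence read.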

[4] = qHTS RealTime-Glo MT Cell Viability Assay in HepG2 cells - 24 hour (AID 1224867); further: nearly all actives have a fitted effect of over 50% in size; further: potency means the concentration at half of the fitted maximal effect
Summary of the method: (§1)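 Cells + NanoLuc/prosubstrate dispensed (600 cells/well) → 5 h at 37 C/5% CO2 → compounds in DMSO transferred → 40 h incubation at 37 C, luminescence read at 0, 8, 16, 24, 32, 40 h.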

[5] = A CellTox Green Cytotoxicity Assay to monitor cytotoxicity in HEK293 cells - 0 hour (AID 1224869); further: on the % scale 0 is the no-effect control and ±100 the full control effect; nearly all actives have a fitted effect of over 50% in size
Summary of the method: (§2)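 Fluorescence intensity, read at 0, 8, 16, 24, 32 and 40 h of compound treatment, reflected dye binding to DNA of dead HEK293 cells; compounds (23 nL, DMSO) were added 5 h after plating cells with reagent.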

[6] = qHTS RealTime-Glo MT Cell Viability Assay in HepG2 cells - 40 hour (AID 1224870); further: on the % scale 0 is the no-effect control and ±100 the full control effect; nearly all actives have a fitted effect of over 50% in size
Summary of the method: (§3)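 Real-time viability: cells seeded at 600 per well together with NanoLuc and cell-permeant prosubstrate, compounds added after 5 h incubation. Luminescence tracked at 0, 8, 16, 24, 32 and 40 h of exposure.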

[7] = qHTS RealTime-Glo MT Cell Viability Assay in HEK293 cells - 16 hour (AID 1224872); further: nearly all actives have a fitted effect of over 50% in size; further: potency means the concentration at half of the fitted maximal effect
Summary of the method: (§4)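 Tox21 10K qHTS, HEK293, 600 cells/well, RealTime-Glo reagent co-dispensed with cells; 5 h preincubation, compound by pintool, 37 C, luminescence at 0–40 h.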

[8] = qHTS RealTime-Glo MT Cell Viability Assay in HepG2 cells - 8 hour (AID 1224873); further: nearly all actives have a fitted effect of over 55% in size; further: potency means the concentration at half of the fitted maximal effect
Summary of the method: as §3

[9] = A CellTox Green Cytotoxicity Assay to monitor cytotoxicity in HepG2 cells - 16 hour (AID 1224876); further: nearly all actives have a fitted effect of over 45% in size; further: potency means the concentration at half of the fitted maximal effect
Summary of the method: (§5)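 Using 1536-well format, dye-containing HepG2 suspension was seeded, allowed 5 h at 37 C/5% CO2, dosed by pintool with compounds, positive and negative controls, and imaged for fluorescence across 40 h.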

[10] = qHTS RealTime-Glo MT Cell Viability Assay in HepG2 cells - 32 hour (AID 1224877); further: nearly all actives have a fitted effect of over 55% in size; further: potency means the concentration at half of the fitted maximal effect
Summary of the method: as §1

[11] = A CellTox Green Cytotoxicity Assay to monitor cytotoxicity in HepG2 cells - 24 hour (AID 1224878); further: nearly all actives have a fitted effect of over 45% in size; further: potency means the concentration at half of the fitted maximal effect; on Cytotoxicity: on the % scale 0 is the no-effect control and ±100 the full control effect
Summary of the method: as §5

[12] = A CellTox Green Cytotoxicity Assay to monitor cytotoxicity in HepG2 cells - 40 hour (AID 1224879); further: nearly all actives have a fitted effect of over 40% in size; further: potency means the concentration at half of the fitted maximal effect
Summary of the method: as §5

[13] = qHTS RealTime-Glo MT Cell Viability Assay in HEK293 cells - 0 hour (AID 1224880); further: top concentration of the series differs between compounds; on the % scale 0 is the no-effect control and ±100 the full control effect; nearly all actives have a fitted effect of over 45% in size
Summary of the method: (§6)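 Viable HEK293 cells reduce a cell-permeant prosubstrate; the product diffuses out and is consumed by NanoLuc in the medium to give light. Compounds went in after a 5 h incubation and plates were read over the treatment course.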

[14] = qHTS assay to identify small molecule antagonists of the estrogen related receptor (ERR) signaling pathway from Tox21 library (AID 1224848); further: nearly all actives have a fitted effect of over 50% in size; further: potency means the concentration at half of the fitted maximal effect
Summary of the method: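 Reading was by luminescence 30 min after ONE-Glo addition. Before that, ERR cells at 2,000 per well had rested 6 h at 37 C/5% CO2 and then received pin-tooled compounds in DMSO for 18 h at 37 C.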

[15] = qHTS assay to identify small molecule agonists of the estrogen related receptor (ERR) signaling pathway from Tox21 library (AID 1224849; calls by dose curve; further: on the % scale 0 is the no-effect control and ±100 the full control effect; nearly all actives have a fitted effect of over 15% in size); conditions: ERR reporter cell line, ONE-Glo luciferase, 18 h
Summary of the method: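 Screening used an NTP-provided ERR luciferase cell line. Compounds in DMSO were added 6 h after seeding and left 18 h at 37 C before a 30 min ONE-Glo step and luminescence reading.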

[16] = qHTS RealTime-Glo MT Cell Viability Assay in HEK293 cells - 32 hour (AID 1224868); further: nearly all actives have a fitted effect of over 50% in size; further: potency means the concentration at half of the fitted maximal effect
Summary of the method: as §4

[17] = A CellTox Green Cytotoxicity Assay to monitor cytotoxicity in HEK293 cells - 40 hour (AID 1224871); further: nearly all actives have a fitted effect of over 45% in size; further: potency means the concentration at half of the fitted maximal effect
Summary of the method: as §2

[18] = A CellTox Green Cytotoxicity Assay to monitor cytotoxicity in HEK293 cells - 32 hour (AID 1224881); further: nearly all actives have a fitted effect of over 40% in size; further: potency means the concentration at half of the fitted maximal effect
Summary of the method: as §2

[19] = A CellTox Green Cytotoxicity Assay to monitor cytotoxicity in HEK293 cells - 24 hour (AID 1224875)
Summary of the method: as §2

[20] = qHTS RealTime-Glo MT Cell Viability Assay in HEK293 cells - 40 hour (AID 1224874); conditions: RealTime-Glo luminescence; max response: stronger effect = lower value
Summary of the method: as §6

[21] = at 92.4 µM (top of the series) unless noted

ClCc1ccc(Cl)cc1Cl
inactive: Potency [1] | outcome [2] | Potency [3] | Potency [4] | Potency [5] | Potency [6] | Potency [7] | Potency [8] | Potency [9] | Potency [10] | Potency [11] | Potency [12] | Potency [13]

O=C(O)COc1nc(Cl)c(Cl)cc1Cl
inactive: Potency [1] | outcome [2] | Potency [3] | Potency [4] | Potency [6] | Potency [7] | Potency [8] | Potency [10] | Potency [12] | Potency [13]
active: Potency [9] 12.6 µM

O=c1[nH]c2ccccc2n1C1CCN(CCCC(c2ccc(F)cc2)c2ccc(F)cc2)CC1
49 µM (active) and inactive: Potency [17] | Potency [9] | Potency [18]
active: Potency [3] 45 µM | Potency [14] 10.9 µM and 13.3 µM | Potency [16] 17.4 µM and 16.9 µM | Potency [7] 13.8 µM and 19 µM | Potency [12] 19.5 µM and 21.3 µM
inactive: Potency [1] | activity change, positive = activation ([15]; at 42.5 µM (top of the series)) -52.6% | activity change, positive = activation ([15]; at 92.4 µM (top of the series)) -79.9% | Potency [5] | Potency [13]
43.6 µM (active) and inactive: Potency [4] | Potency [8] | Potency [11]
34.7 µM (active) and inactive: Potency [10]

Oc1cc(Cl)c(Cl)c(Cl)c1
active: Potency [3] 42.7 µM | Potency [14] 29.1 µM | Potency [17] 13.1 µM | Potency [18] 11.7 µM
inactive: Potency [1] | activity change, positive = activation [15, 21] -65.2% | Potency [4] | Potency [5] | Potency [6] | Potency [8] | Potency [19] | Potency [9] | Potency [10] | Potency [11] | Potency [13]

CC1(C)CN=C(NN=C(/C=C/c2ccc(C(F)(F)F)cc2)/C=C/c2ccc(C(F)(F)F)cc2)NC1
inactive: Potency [1] | activity change, positive = activation [15, 21] -76.2% | Potency [5] | Potency [13]
active: Potency [3] 25.3 µM | Potency [14] 13.7 µM | Potency [4] 17.4 µM | Potency [16] 38.9 µM | Potency [17] 49 µM | Potency [7] 49 µM | Potency [8] 24.5 µM | Potency [20] 38.9 µM | Potency [9] 24.5 µM | Potency [10] 17.4 µM | Potency [11] 19.5 µM | Potency [12] 15.5 µM | Potency [18] 54.9 µM

O=C(CCl)Nc1ccccc1
active: Potency [1] 80 µM | Potency [14] 19.3 µM | Potency [20] 38.9 µM
inactive: Potency [3] | activity change, positive = activation [15, 21] -72.1% | Potency [4] | Potency [5] | Potency [6] | Potency [8] | Potency [19] | Potency [9] | Potency [11] | Potency [13]

CCC(C)(C)C(=O)OC1=C(c2ccc(Cl)cc2Cl)C(=O)OC12CCCCC2
inactive: Potency [1] | Potency [3] | Potency [14] | Potency [4] | Potency [16] | Potency [5] | Potency [6] | Potency [17] | Potency [7] | Potency [8] | Potency [19] | Potency [9] | Potency [10] | Potency [11] | Potency [12] | Potency [18]
